# Source: PubChem BioAssay
# FBA Mtb inh – Mtb fructose-bisphosphate aldolase inhibition; purified M. tuberculosis FBA, fluorescence read-out; 360,000 compounds, 2.3% hits; P9WQA3; inhibition, % at 1 µM
# CCHF vOTU inh – CCHFV vOTU protease inhibition; inhibition, % at 11.5 µM; 370,000 compounds, 0.55% hits; AID 651958; Pep-AMC fluorescence; in the data active means inhibition above about 30%
# RecA intein inh – blocks M. tuberculosis RecA intein splicing; 290,000 compounds, 0.75% hits; inhibition, % (no concentration beside the values); AID 2221; cell-free RecA intein splicing, fluorescence; in the data active means inhibition above about 30%
# Target sequence (P9WHJ3 whole entry, looked up): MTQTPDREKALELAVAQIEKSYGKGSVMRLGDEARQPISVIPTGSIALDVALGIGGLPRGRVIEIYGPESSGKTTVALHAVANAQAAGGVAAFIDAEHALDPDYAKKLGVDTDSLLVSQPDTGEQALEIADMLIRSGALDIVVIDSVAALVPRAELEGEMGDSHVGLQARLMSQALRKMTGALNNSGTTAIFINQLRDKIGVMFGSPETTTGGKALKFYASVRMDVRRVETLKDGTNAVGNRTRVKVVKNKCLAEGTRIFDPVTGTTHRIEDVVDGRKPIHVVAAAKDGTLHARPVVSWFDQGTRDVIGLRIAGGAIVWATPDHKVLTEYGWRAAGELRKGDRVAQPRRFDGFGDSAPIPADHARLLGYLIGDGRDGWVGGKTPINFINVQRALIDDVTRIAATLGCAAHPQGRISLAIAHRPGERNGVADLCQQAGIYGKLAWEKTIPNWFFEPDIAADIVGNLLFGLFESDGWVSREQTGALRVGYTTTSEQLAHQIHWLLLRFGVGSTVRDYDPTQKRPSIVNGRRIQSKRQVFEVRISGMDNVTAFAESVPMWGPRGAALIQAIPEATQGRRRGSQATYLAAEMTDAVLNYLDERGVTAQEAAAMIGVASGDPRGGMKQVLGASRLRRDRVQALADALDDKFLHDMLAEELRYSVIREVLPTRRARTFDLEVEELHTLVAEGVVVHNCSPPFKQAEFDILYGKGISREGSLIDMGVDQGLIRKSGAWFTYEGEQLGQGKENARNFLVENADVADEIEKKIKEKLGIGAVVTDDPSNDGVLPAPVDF
# GDH-TPI counter-1 – counter-screen for M. tuberculosis FBA inhibitors: GDH-TPI coupled enzymes. GDH-TPI coupled enzyme counterscreen, NADH absorbance. inhibition, % at 4.8 µM. 360,000 compounds, 1.2% hits; in the data active means inhibition above about 30%
# Mtb FBA confirm – confirmation of M. tuberculosis fructose-bisphosphate aldolase inhibitors; inhibition, % at 1 µM; purified M. tuberculosis FBA, fluorescence read-out; 5,600 compounds, 78% hits; shares compounds with FBA Mtb inh
# GDH-TPI counter-2 – GDH-TPI inhibition counter-screen for FBA inhibitors; 5,600 compounds, 81% hits; inhibition, % at 1 µM; GDH-TPI coupled enzyme counterscreen, fluorescence; shares compounds with FBA Mtb inh; AID 652141; in the data active means inhibition above about 10%
# Hits are given with their value; . = inactive; / = not tested or not shown; + = active, no number. The list is not random: actives were taken first. Their share in the collection is about 4.2%. Unless noted, no stated cut-off is given here; in the data, active means inhibition above about 27%; inactive means the rest.
SMILES,FBA Mtb inh,CCHF vOTU inh,RecA intein inh,GDH-TPI counter-1,Mtb FBA confirm,GDH-TPI counter-2
CC[N+]1(C)CCC(O)(/C=C/c2ccccc2)C(C(=O)/C=C/c2ccccc2)C1 (centres undefined),.,.,/,.,/,/
Cc1c(C)c2cc(Cl)c(OCc3nn[nH]n3)cc2oc1=O,55,.,.,.,92,75
COc1ccccc1Oc1coc2c(CN3CCOCC3)c(O)ccc2c1=O,80.2,.,.,.,+,155.9
COc1cc(OC)c2c(=O)cc(-c3ccccc3)oc2c1,.,.,.,.,/,/
O=C(NC1CCCCC1)N(CCO)Cc1cc2cc3c(cc2[nH]c1=O)OCCO3,.,.,.,.,/,/
Cn1c(=O)c2c(nc(SCCN3CCCCC3)n2Cc2ccc(Cl)cc2)n(C)c1=O,44,.,.,.,80,68
COC(=O)[C@H](CC(C)C)N(CCCc1cn(CC2CCCCC2)nn1)S(=O)(=O)c1ccccc1Br,/,.,/,/,/,/
CCN(c1ccccc1)S(=O)(=O)c1cc(C(=O)OCC(=O)c2c(N)n(C)c(=O)n(C)c2=O)ccc1C,.,.,/,.,/,/
O=S(=O)(c1cc(Cl)ccc1Cl)N1CCN(c2ccccn2)CC1,.,.,.,.,/,/
N=c1oc2cc(O)ccc2cc1C(=O)Nc1ccc(Cl)cc1,103,.,.,.,+,+
CC(Oc1ccc2c3c(c(=O)oc2c1)CCCC3)C(=O)NC1CC(C)(C)NC(C)(C)C1 (centres undefined),64.1,.,.,.,+,182.1
COc1ccc2nccc(C(N)=O)c2c1,49,.,.,.,43,28
CCOc1ccc(C2SCC(=O)N2c2c(C)n(C)n(-c3ccccc3)c2=O)cc1 (centres undefined),96,.,.,.,.,.
O=C(CCCc1ccccc1)NCCc1ccccc1,.,.,.,.,/,/
COc1ccc(CNC(=O)c2c(N)n(CCCN3CCOCC3)c3nc4ccccc4nc23)cc1,55.1,.,.,.,132.2,107.2
CCN(CC)CCCNc1cc(C(F)(F)F)c(C#N)c2nc3ccccc3n12,.,.,.,.,/,/
Cc1cc(OCC(=O)NC(Cc2ccc(Cl)cc2)C(=O)O)c2c(C)c(C)c(=O)oc2c1 (centres undefined),60,.,.,.,186,143
Cc1ccc(Cn2c(=N)c(C(=O)NC3CCCC3)cc3c(=O)n4ccccc4nc32)cc1,53,/,.,.,99,98
Cc1ccc2nc(-c3ccsc3)c(NC3CCCC3)n2c1,27.7,.,.,.,.,13.9
CNc1cncc(-c2ccccc2CO)n1,73.4,.,/,.,+,+
O=[N+]([O-])c1ccc(NN=CC2CCCCCC2)c([N+](=O)[O-])c1,/,.,/,/,/,/
NC(=O)c1cccn(Cc2ccc(C(F)(F)F)cc2)c1=O,52,.,.,.,96,72
CC1=C(C(=O)Nc2ccccc2C(=O)NC2CCC(C)CC2)SCCO1 (centres undefined),37,.,.,.,.,17
Cc1ccc(-c2nc3ncccn3c2NC(=O)C2CC2)cc1,62.6,.,.,.,35.6,10.4
Cc1cc(=O)oc2cc(OCC(=O)NCc3cccnc3)ccc12,.,.,/,.,/,/
SMILES,FBA Mtb inh,CCHF vOTU inh,RecA intein inh,GDH-TPI counter-1,Mtb FBA confirm,GDH-TPI counter-2
CCCN1C(=O)c2ccccc2NC1c1ccc(Cl)cc1 (centres undefined),60,.,.,.,132,107
CCOC(=O)C1(C)CCCN1C(=O)c1snnc1C (centres undefined),.,.,/,.,/,/
CCOc1ccccc1-c1cncc(NC)n1,73.8,.,/,.,65.7,46.6
Cc1nnsc1C(=O)N1CCCC(N2CCN(c3ccc(F)cc3)CC2)C1 (centres undefined),.,.,.,.,/,/
O=C(NC(NC(=S)Nc1ccccc1C(=O)O)C(Cl)(Cl)Cl)c1ccco1 (centres undefined),33,.,.,.,.,.
CCN(CC)c1ccc(-c2nn3c(-c4ccccc4OC)nnc3s2)cc1,30.8,/,.,.,51.9,31.1
COc1cc(-c2nc3ccccn3c2NCc2ccccc2)ccc1SC1CCCCC1,45,/,.,.,84,52
O=C(O)C1Cn2c(nc3c(c2=O)C2(CCCC2)Cc2ccccc2-3)S1 (centres undefined),35,.,.,.,.,.
CCOc1ccc(NC(=O)C2CCN(S(=O)(=O)c3ccc4c(c3)NC(=O)C(C)S4)CC2)cc1 (centres undefined),.,.,.,.,/,/
O=C1C(CN2CCCC2)CCCC1CN1CCCC1 (centres undefined),.,.,/,.,/,/
OCC(CO)(CO)N=Cc1c(O)ccc2ccccc12,.,.,.,.,/,/
Cn1c(SCc2cccc(C#N)c2)nc2ccccc2c1=O,29,.,.,.,.,.
O=C(COC(=O)Cn1cnc2ccccc21)NCCc1ccc(Cl)cc1,55.9,.,.,.,45.7,35.7
O=C(CCNC(=O)c1ccc(Br)cc1)NCCCSc1ccccc1,.,.,.,.,/,/
O=C(NCCc1ccc(Cl)cc1Cl)C1=CC=CN2CCS(=O)(=O)N=C12,27.0,.,/,.,178.1,129.2
CC1=C(C#N)C(c2cccnc2)C2=C(CCCC2=O)N1 (centres undefined),33.9,.,/,.,127.5,99.5
COC(=O)C1C(O)=C(C=NC2CCCCC2)C(=O)CC1(C)C (centres undefined),28,.,.,.,147,115
Cc1ccccc1N1CCN(S(=O)(=O)c2nnc(NC(=O)CC(C)C)s2)CC1,.,.,.,.,/,/
COC(=O)c1ccc(-c2nc3ccc(C)cc3o2)cc1,32,.,/,.,147,124
O=c1[nH]cnc2nc(-c3ccccc3)c(-c3ccccc3)nc12,50.0,.,.,.,.,.
Cc1cccc(-c2nc(C#N)c(NCC3CCCO3)o2)c1 (centres undefined),34,.,.,.,109,88
O=C(COc1ccc(Br)cc1F)Nc1nnc(C2CC2)s1,.,.,/,.,/,/
CCCN1CCN(CCCNC(=O)c2cc3c(=O)[nH]c4ccc(C)cc4c3s2)CC1,52.6,.,.,.,90.7,92.8
COc1cccc(-c2csc(NC3OC(=O)c4c3ccc(OC)c4OC)n2)c1 (centres undefined),.,.,.,.,/,/
CC(=O)Nc1ccc(-c2ccnc3c2CC(C(=O)NCc2cccc(Cl)c2)O3)cc1 (centres undefined),.,.,/,.,/,/
SMILES,FBA Mtb inh,CCHF vOTU inh,RecA intein inh,GDH-TPI counter-1,Mtb FBA confirm,GDH-TPI counter-2
CC(C(N)=O)N1c2cccc3cccc(c23)S1(=O)=O (centres undefined),.,.,.,.,/,/
COc1cc2[nH]c3c(=O)n(CCN4CCOCC4)cnc3c2cc1OC,60,.,.,.,+,+
CC(C)Cc1nc(C#N)c(N2CCC(C(N)=O)CC2)o1,.,.,.,.,/,/
CCCn1c(CCC(=O)O)ccc1-c1ccc(OC)cc1,30.2,.,.,.,+,+
COc1ccc(-n2c(SCC(=O)Nc3ccc(S(=O)(=O)Nc4cc(C)nc(C)n4)cc3)nnc2-c2ccco2)cc1,/,.,/,/,/,/
O=C1c2ccccc2NC(c2ccccc2)N1Cc1ccco1 (centres undefined),51,.,.,.,.,.
Cc1ccc(NC(=O)CN2C(=O)CC(C)S(=O)(=O)c3ccccc32)cc1 (centres undefined),.,.,.,.,/,/
CC(=O)N(CCc1ccccc1C)Cc1cc2cc3c(cc2[nH]c1=O)OCO3,38.9,.,.,.,187.1,170.0
